The text below walks through data of the supplement of paper PMC7530171.

Assay [1] deals with THP-1. The assay can be described thus: THP-1 cell loss relative to DMSO control; higher = more host cell loss (toxicity); extreme values may be limits of the assay. To be noted: 10 µM; 4 days; infection: M. tuberculosis H37Rv. As for the experimental part: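 OICR kinase inhibitor library screened in duplicate at 10 uM against M. tuberculosis-infected THP-1 macrophages, 4 days at 37 C. THP-1 cell loss (cytotoxicity or loss of adherence) was quantified from Hoechst-stained nuclei counts by high-content imaging and normalised to the 1% DMSO control; 100 = complete loss of host cells.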

For assay [2], the system named is THP-1 macrophages infected with Mycobacterium tuberculosis H37Rv. The assay can be described thus: intracellular M.tb growth inhibition relative to DMSO (0) and 4 uM bedaquiline (100); higher = stronger inhibition of intracellular bacterial growth. As to conditions: 10 µM; 4 days. As for the experimental part:
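OICR kinase inhibitor library screened in duplicate at 10 uM against THP-1 macrophages (PMA-differentiated) infected with M. tuberculosis H37Rv-pTEC27 (tdTomato RFP), 4 days at 37 C. Rows with complete host cell loss (placeholder inhibition 0, cell loss 100) were removed.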

Counter-ions that a name gives are not always drawn. ± gives the standard deviation.

In assay [1], `CC(=O)c1ccc(N2CCOCC2)cc1O` had a THP-1 cell loss of 16.46 ± 0.081%. Moreover, the “intracellular M.tb growth inhibition” value in assay [2] was -148 ± 170%. For `Nc1ncnc2nc(-c3ccc(N4CCOCC4)nc3)cc(-c3cccc(Br)c3)c12` [ABT-702 dihydrochloride] the same measures were 24.4 ± 13% and 29.6 ± 24%. `COc1cccc(-c2cc(=O)c3ccccc3o2)c1N` displayed a THP-1 cell loss in assay [1] of 26.7 ± 35%. In addition, the “intracellular M.tb growth inhibition” value in assay [2] was 27.4 ± 15%. For the compound `Cn1c(=O)c(Oc2ccc(F)cc2F)cc2cnc(NC3CCOCC3)nc21`, the THP-1 cell loss in assay [1] was 17.2 ± 6.1%. In assay [1], `CC[C@H](Nc1ncnc2[nH]cnc12)c1nc2cccc(F)c2c(=O)n1-c1ccccc1` yielded a THP-1 cell loss of 35.9 ± 6.3%. Regarding `Cc1ccc(-n2nc(C(C)(C)C)cc2NC(=O)Nc2ccc(OCCN3CCOCC3)c3ccccc23)cc1`, in assay [1], the THP-1 cell loss came to 50 ± 71%. The compound `O=C(Nc1nc2ccccc2n1CCN1CCOCC1)c1cccc([N+](=O)[O-])c1` [IRAK-1/4 Inhibitor I] displayed a THP-1 cell loss in assay [1] of 2.5 ± 3.5%. In addition, in assay [2], the “intracellular M.tb growth inhibition” value was 13.1 ± 7.2%. As for `Nc1ncnc2c1c(-c1cccc(OCc3ccccc3)c1)cn2C1CC(CN2CCC2)C1` (stereo not given), in assay [1], the THP-1 cell loss amounted to 18.9 ± 6%. On to `Nc1cc(N)c(N)cc1N` [FAK Inhibitor 14], for which the THP-1 cell loss in assay [1] was 11.9 ± 4%. `N#C/C(=C(/N)Sc1ccc(N)cc1)c1ccccc1C(F)(F)F` showed a THP-1 cell loss in assay [1] of 78.2 ± 4.7%. Besides, in assay [2], the “intracellular M.tb growth inhibition” value was 5.44 ± 36%.

`C#Cc1cccc(Nc2ncnc3cc(OCCOC)c(OCCOC)cc23)c1` [Erlotinib HCl] had a THP-1 cell loss in assay [1] of 5.26 ± 7.4%. Further, in assay [2], the “intracellular M.tb growth inhibition” value is -17.4 ± 52%. For `CC(NC(=O)C(C#N)=Cc1ccc(O)c(O)c1)c1ccccc1` (stereo not given) [Tyrphostin B44], in that order: 3.72 ± 5.3% and -7.66 ± 34%. For `COc1cc2ncnc(Nc3ccc(Oc4ccccc4)cc3)c2cc1OC` the same measures were 0% and 41.9 ± 47%. In assay [1], `COc1cc2c(N3CCN(C(=O)Nc4ccc(OC(C)C)cc4)CC3)ncnc2cc1OCCCN1CCCCC1` came in with a THP-1 cell loss of 4.46 ± 6.3%. Besides, the “intracellular M.tb growth inhibition” value in assay [2] is 53 ± 8%. In assay [1], `N#Cc1c(NC(=O)c2cccc3ccccc23)sc2c1CCCC2` came in with a THP-1 cell loss of 60.6 ± 15%. For the same compound, in assay [2], the “intracellular M.tb growth inhibition” value was -226 ± 330%. For `Nc1cc(C(F)(F)F)c(-c2cc(N3CCOCC3)nc(N3CCOCC3)n2)cn1` the same measures were 73.3 ± 38% and -76.8 ± 110%.

With `Cc1cc(C=C2C(=O)C=CC2=O)cc(C)c1O`, the THP-1 cell loss in assay [1] worked out at 1.15 ± 1.6%. Also, the “intracellular M.tb growth inhibition” value in assay [2] is -63.7 ± 80%. In the case of `O=C1NC(=O)c2c1c(-c1ccccc1)cc1[nH]c3ccc(O)cc3c21`, the THP-1 cell loss in assay [1] stood at 77.75 ± 0.7%. Take `C[S+]([O-])c1ccc(-c2nc(-c3ccc(F)cc3)c(-c3ccncc3)[nH]2)cc1` (stereo not given): the THP-1 cell loss in assay [1] turned out to be 22.7 ± 8.7%. `Cc1[nH]c(/C=C2\C(=O)Nc3ccccc32)c(C)c1CCC(=O)O`: in assay [1], the THP-1 cell loss turned out to be 5 ± 7.1%. The “intracellular M.tb growth inhibition” value in assay [2] is 6.44 ± 30%.

Consider `OCCC#Cc1nc(-c2ccc(F)cc2)c(-c2ccncc2)n1CCCc1ccccc1`, for which the THP-1 cell loss in assay [1] worked out at 66.42 ± 0.12%. Also, the “intracellular M.tb growth inhibition” value in assay [2] amounted to 14.2 ± 4.9%. For `Cc1cc(Nc2ncc3cc(-c4c(Cl)cccc4Cl)c(=O)n(C)c3n2)ccc1F` the same measures were 88.1 ± 17% and 4.79 ± 6.8%.

`Cc1ccc(NC(=O)c2ccc(CN3CCN(C)CC3)cc2)cc1Nc1nccc(-c2cccnc2)n1` [Imatinib Mesylate]: in assay [1], the THP-1 cell loss was 9.14 ± 13%. For the same compound, in assay [2], the “intracellular M.tb growth inhibition” value stood at 54.9 ± 5%. Consider `Nc1ncnc(Nc2ccc(OCc3ccccc3)c(Cl)c2)c1/C=N/OCCN1CCOCC1`, for which the THP-1 cell loss in assay [1] was 38.7 ± 4.5%. For the same compound, the “intracellular M.tb growth inhibition” value in assay [2] is 55.9 ± 12%. Consider `C=CC(=O)Nc1cc2c(Nc3ccc(F)c(Cl)c3)ncnc2cc1OCCCN1CCOCC1`, for which the THP-1 cell loss in assay [1] came to 100%. Turning to `O=C(Nc1cc(C(F)(F)F)cc(C(F)(F)F)c1)c1cc(Cl)ccc1O`, in assay [1], the THP-1 cell loss was 53 ± 46%. In assay [2], the “intracellular M.tb growth inhibition” value worked out at 64.7 ± 16%.

In assay [1], `Cc1c[nH]c(/C=C2\C(=O)Nc3ccccc32)c1CCC(=O)O` came in with a THP-1 cell loss of 10.8 ± 15%. In turn, `Cc1cc(Nc2cc(C)c(C#N)c(NC(C)CCCC(C)(C)O)n2)n[nH]1` (stereo not given) [TC-A 2317 hydrochloride] had a THP-1 cell loss in assay [1] of 19.1 ± 1%. For `c1ccc(-c2[nH]ncc2-c2ccnc3ccccc23)nc1`, the THP-1 cell loss in assay [1] was found to be 0%. Moreover, the “intracellular M.tb growth inhibition” value in assay [2] stood at 2.68 ± 17%.

Take `COc1cc2c(cc1OC)-c1[nH]nc(Nc3cccc(F)c3)c1C2`: the THP-1 cell loss in assay [1] turned out to be 27.5 ± 16%. As to `Cc1[nH]c(/C=C2\C(=O)Nc3ccc(S(=O)(=O)Cc4c(Cl)cccc4Cl)cc32)c(C)c1C(=O)N1CCC[C@@H]1CN1CCCC1`, the THP-1 cell loss in assay [1] was 19.1 ± 12%. The “intracellular M.tb growth inhibition” value in assay [2] was 51 ± 13%.

For `Cc1cc2c(F)c(Oc3ncnn4cc(OC[C@@H](C)O)c(C)c34)ccc2[nH]1` [Brivanib], the THP-1 cell loss in assay [1] was 25.4 ± 0.91%.

`Cn1cncc1[C@@](N)(c1ccc(Cl)cc1)c1ccc2c(c1)c(-c1cccc(Cl)c1)cc(=O)n2C` [Tipifarnib]: in assay [1], the THP-1 cell loss amounted to 29.6 ± 27%. In addition, the “intracellular M.tb growth inhibition” value in assay [2] was 3.85 ± 56%. The compound `O=C1NCCc2[nH]c(-c3ccncc3)cc21` gave a THP-1 cell loss in assay [1] of 100%. As for `Cc1nc(Nc2ncc(C(=O)Nc3c(C)cccc3Cl)s2)cc(N2CCN(CCO)CC2)n1` [Dasatinib], the THP-1 cell loss in assay [1] is 34.7 ± 4.4%. The “intracellular M.tb growth inhibition” value in assay [2] was found to be 47.9 ± 35%. Compound `Cc1ccccc1C(=O)c1ccc(Nc2ccc(Br)cc2N)cc1Cl` had a THP-1 cell loss in assay [1] of 16.5 ± 23%. Besides, in assay [2], the “intracellular M.tb growth inhibition” value stood at 20.1 ± 14%. Compound `O=S(=O)(c1cccc2c(Cl)cccc12)N1CCCNCC1` [ML 9 hydrochloride] yielded a THP-1 cell loss in assay [1] of 31.1 ± 21%. In addition, the “intracellular M.tb growth inhibition” value in assay [2] was -14 ± 4.8%. `O=c1cc(N2CCOCC2)oc2c1ccc1ccccc12` registered a THP-1 cell loss in assay [1] of 24.4 ± 6.4%. In addition, the “intracellular M.tb growth inhibition” value in assay [2] came out at 19.8 ± 4.3%. For `COC(=O)Nc1ccc(-c2nc(N3CCOCC3)c3cnn(C4CCN(C(=O)OC)CC4)c3n2)cc1`, in that order: 35.6 ± 0.38% and -222 ± 330%.
